Bioassay records deposited in PubChem by several laboratories.
In the library only some 1.3% were active in any assay of this set; here they are far more common.
HTR5A inv ctr – inverse agonist of human HTR5A in OPRM1-OPRD1 counter-screen. actives 0.083% (n = 340,000). P47898. AID 504634. inhibition, % at 9.3 µM. HTR5A cell line, luminescence, inverse agonism; in the data active = inhibition mostly above about 23%, no sharp cut-off; inactive = mostly below about 18%;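 note: 0% = cells with DMSO and 100% = no-cell wells with DMSO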
Target sequence (P47898 whole entry, looked up): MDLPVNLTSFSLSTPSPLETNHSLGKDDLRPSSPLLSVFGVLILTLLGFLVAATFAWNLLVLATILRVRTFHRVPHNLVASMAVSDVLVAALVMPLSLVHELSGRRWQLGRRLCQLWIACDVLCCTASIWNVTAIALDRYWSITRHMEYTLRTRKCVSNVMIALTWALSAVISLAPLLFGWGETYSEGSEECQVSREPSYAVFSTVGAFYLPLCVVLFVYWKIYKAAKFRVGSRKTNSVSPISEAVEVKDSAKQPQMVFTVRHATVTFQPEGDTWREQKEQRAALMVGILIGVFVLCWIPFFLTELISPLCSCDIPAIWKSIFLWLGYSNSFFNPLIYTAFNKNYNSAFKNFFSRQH
MOR-DOR inv ag – mu-delta opioid heterodimer inverse agonism; P35372+P41143; cell-based MOR-DOR heterodimer luminescence; inhibition, % at 9.3 µM; actives 0.21% (n = 340,000); AID 504357; in the data active = inhibition above about 22%, passing the limit was not always enough;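 note: 0% = cells with DMSO and 100% = wells without cells with DMSO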
PvdQ acylase – blocks Pseudomonas aeruginosa PvdQ acylase activity; purified PvdQ acylase, fluorescence plate reader; inhibition, % at 10 µM; actives 0.063% (n = 340,000); in the data active = inhibition above about 30%, passing the limit was not always enough;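 note: 0% = vehicle neutral wells and 100% = reference inhibitor wells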
Yeast superoxide – caloric restriction mimetics inhibiting age-related superoxide in yeast; S. cerevisiae aged cells, superoxide DHE fluorescence; stronger effect = lower value; superoxide response (% of plate mean), % at 10 µM; actives 0.18% (n = 330,000); AID 2690;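 active = superoxide response under a set limit, about three screen SD below normal, cut at about 65% in these data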;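 note: yeast aged for seven days with compound at 30 °C before DHE staining; 100% = average MFI of all compound-treated wells on the plate with controls excluded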
OPRM1-OPRD1 ag – OPRM1-OPRD1 heterodimerization agonism; activation, % at 9.3 µM; AID 504326; actives 0.3% (n = 340,000); P35372+P41143; cells, luminescence;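 note: 0% = vehicle-treated cells and 100% = reference agonist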
HTR5A ag ctr – activates human HTR5A in OPRM1-OPRD1 agonist counter-screen; P47898; HTR5A agonist assay, luminescence, cell-based; activation, % at 9.3 µM; actives 0.61% (n = 340,000); AID 504692; in the data active = activation mostly above about 9.5%, no sharp cut-off; inactive = mostly below about 7.6%;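 note: 0% = cells with vehicle only and 100% = reference agonist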
OPRM1-D1 ag cf – confirmation of human OPRM1-OPRD1 heterodimerization agonists. shares compounds with OPRM1-OPRD1 ag. actives 45% (n = 830). cells, MOR-DOR heterodimerization, luminescence complementation. activation, % at 9.3 µM;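 note: 0% = vehicle-treated cells and 100% = reference agonist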
HTR5A ag ctr2 – counter-screen for OPRM1-OPRD1 agonists: human HTR5A agonism; shares compounds with OPRM1-OPRD1 ag; HTR5A agonist counterscreen, cell luminescence; activation, % at 9.3 µM; actives 8% (n = 830); in the data active = activation above about 17%;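 note: 0% = vehicle-treated cells and 100% = reference agonist response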
* = called active by the depositor. Cut-off read from the data, not from the text of the source, unless noted: active = activation above about 18%; inactive = the rest.

How did CCn1c(=O)c(C(=O)NNC(=O)c2ccc(Cl)cc2Cl)c(O)c2ccccc21 do in these assays?
HTR5A inv ctr: -16; MOR-DOR inv ag: 10; PvdQ acylase: -8; Yeast superoxide: 74; OPRM1-OPRD1 ag: -2; HTR5A ag ctr: 6

What do the screens show for `CNC[C@H](CC1CCCCC1)NC[C@H](Cc1ccccc1)NCCC12CC3CC(CC(C3)C1)C2`?
HTR5A inv ctr: -60; MOR-DOR inv ag: inactive; PvdQ acylase: 3; Yeast superoxide: 117; OPRM1-OPRD1 ag: 95*; HTR5A ag ctr: 0; OPRM1-D1 ag cf: 164*; HTR5A ag ctr2: 39*

What do the screens show for `Cc1cc(NC(=O)c2ccccc2Cl)no1`?
HTR5A inv ctr: -4; MOR-DOR inv ag: 0; PvdQ acylase: -8; Yeast superoxide: 101; OPRM1-OPRD1 ag: 0; HTR5A ag ctr: 3

Results for CN1CCN(c2ccc(NC(=O)c3ccc(-c4ccc(Cl)cc4)o3)cc2)CC1 ?
HTR5A inv ctr: -31; MOR-DOR inv ag: inactive; PvdQ acylase: -7; Yeast superoxide: 101; OPRM1-OPRD1 ag: 306*; HTR5A ag ctr: 9; OPRM1-D1 ag cf: 20*; HTR5A ag ctr2: -2

Results for CCOc1ccc(C(=O)Nc2ccc(NC(=O)c3ccco3)c(Cl)c2)cc1Cl ?
HTR5A inv ctr: -8; MOR-DOR inv ag: -13; PvdQ acylase: -28; Yeast superoxide: 103; OPRM1-OPRD1 ag: 2; HTR5A ag ctr: 3

What do the screens show for `CCOc1ccc(C2C(C#N)=C(N)N(c3sc4c(c3C#N)CCCC4)C3=C2C(=O)CCC3)cc1` (stereo unspecified)?
HTR5A inv ctr: -6; MOR-DOR inv ag: -483; PvdQ acylase: -15; Yeast superoxide: 120; OPRM1-OPRD1 ag: 79*; HTR5A ag ctr: 2; OPRM1-D1 ag cf: 4; HTR5A ag ctr2: 3

What do the screens show for `O=C(C1=C(c2ccccc2)C(=O)c2ccccc2C1=O)c1ccccc1`?
HTR5A inv ctr: -9; MOR-DOR inv ag: -132; PvdQ acylase: -5; OPRM1-OPRD1 ag: 20*; HTR5A ag ctr: 3; OPRM1-D1 ag cf: 6; HTR5A ag ctr2: 0

How did COc1ccc2c(Cl)c(-c3nnc(SCC(=O)c4ccccc4)n3C)sc2c1 do in these assays?
HTR5A inv ctr: -19; MOR-DOR inv ag: inactive; PvdQ acylase: -14; Yeast superoxide: 119; OPRM1-OPRD1 ag: 325*; HTR5A ag ctr: 1; OPRM1-D1 ag cf: 372*; HTR5A ag ctr2: 3

Results for Cc1cccc(NC(=O)CSc2nc3ccccc3c(=O)n2C)c1 ?
HTR5A inv ctr: -18; MOR-DOR inv ag: -2; PvdQ acylase: -18; Yeast superoxide: 90; OPRM1-OPRD1 ag: 0; HTR5A ag ctr: 6

Results for COc1ccc(/C=C/C(=O)OCC(=O)NC(C)CCc2ccccc2)cc1OC (stereo unspecified) ?
HTR5A inv ctr: -5; MOR-DOR inv ag: 7; PvdQ acylase: -12; Yeast superoxide: 82; OPRM1-OPRD1 ag: -2; HTR5A ag ctr: 2

What do the screens show for `Cc1ccc2sc(N(CCCN(C)C)C(=O)c3ccc(S(=O)(=O)N4CCc5ccccc5C4)cc3)nc2c1C`?
HTR5A inv ctr: -11; MOR-DOR inv ag: -136; PvdQ acylase: 3; Yeast superoxide: 110; OPRM1-OPRD1 ag: 21*; HTR5A ag ctr: -5; OPRM1-D1 ag cf: 0; HTR5A ag ctr2: 1

How did O=C(COC(=O)C1CC2CCCC(C1)C2=O)Nc1ccccc1 (stereo unspecified) do in these assays?
HTR5A inv ctr: -11; MOR-DOR inv ag: 15; PvdQ acylase: -17; Yeast superoxide: 106; OPRM1-OPRD1 ag: -4; HTR5A ag ctr: -1

How did COc1cc(CNC(C)c2ccccc2)cc(Br)c1OCc1ccc(F)cc1 (stereo unspecified) do in these assays?
HTR5A inv ctr: -1; MOR-DOR inv ag: -100; PvdQ acylase: 3; Yeast superoxide: 109; OPRM1-OPRD1 ag: 21*; HTR5A ag ctr: 0; OPRM1-D1 ag cf: 16; HTR5A ag ctr2: 5

How did CN(C)C(CNC(=O)C1CCN(S(=O)(=O)c2cccc(C(F)(F)F)c2)CC1)c1ccccc1 (stereo unspecified) do in these assays?
HTR5A inv ctr: 0; MOR-DOR inv ag: -119; PvdQ acylase: 3; Yeast superoxide: 96; OPRM1-OPRD1 ag: 22*; HTR5A ag ctr: 0; OPRM1-D1 ag cf: 140*; HTR5A ag ctr2: 3

Results for COc1ccccc1-n1c(=S)[nH]c2c(sc(=S)n2-c2ccccc2)c1=O ?
HTR5A inv ctr: 6; MOR-DOR inv ag: -1; PvdQ acylase: 0; Yeast superoxide: 105; OPRM1-OPRD1 ag: 0; HTR5A ag ctr: -3

Results for Cc1nc2ccccn2c1CN(C)C(=O)C1CCC(=O)N(Cc2cccc(F)c2)C1 (stereo unspecified) ?
HTR5A inv ctr: 0; MOR-DOR inv ag: 12; PvdQ acylase: -8; Yeast superoxide: 86; OPRM1-OPRD1 ag: -2; HTR5A ag ctr: 0

Results for CCCCN(C(=O)c1cccc(S(=O)(=O)N(CC)c2ccccc2)c1)c1c(N)n(CC(C)C)c(=O)[nH]c1=O ?
HTR5A inv ctr: 2; MOR-DOR inv ag: 4; PvdQ acylase: -7; OPRM1-OPRD1 ag: -1; HTR5A ag ctr: -1

What do the screens show for `Nc1ccc2c(c1)C(=O)C(=O)c1ccccc1-2`?
HTR5A inv ctr: -11; MOR-DOR inv ag: -125; PvdQ acylase: 2; Yeast superoxide: 112; OPRM1-OPRD1 ag: 25*; HTR5A ag ctr: 4; OPRM1-D1 ag cf: 0; HTR5A ag ctr2: 1

Results for CN(C)C(CNC(=O)Cc1cccc(C(F)(F)F)c1)c1ccco1 (stereo unspecified) ?
HTR5A inv ctr: 0; MOR-DOR inv ag: -299; PvdQ acylase: -7; Yeast superoxide: 104; OPRM1-OPRD1 ag: 63*; HTR5A ag ctr: 0; OPRM1-D1 ag cf: 22*; HTR5A ag ctr2: -3

How did Cc1ccc(NC(=O)Nc2cc(Cl)ccc2C2COC(=O)C2=N)cc1 (stereo unspecified) do in these assays?
HTR5A inv ctr: -4; MOR-DOR inv ag: -119; PvdQ acylase: -8; Yeast superoxide: 99; OPRM1-OPRD1 ag: 23*; HTR5A ag ctr: 1; OPRM1-D1 ag cf: 5; HTR5A ag ctr2: 39*
